Compound activity (PubChem BioAssay)
Rpn11 inh – inhibitors of human proteasome Rpn11; O00487; human 26S proteasome, Ub4-pepOG fluorescence polarization; 20S core pre-blocked with epoxomicin; inhibition, % at 20 µM; actives 0.59% (n = 360,000); AID 588493;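 active means inhibition at 20 µM, scaled to each plate's controls, above about 33%, limit read from the data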
IDE cell inh – inhibits human insulin-degrading enzyme in HEK cells. P14735. FAbetaB cleavage, fluorescence polarization. inhibition, % at 5.59 µM. actives 0.41% (n = 320,000). AID 434962;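 active means percent inhibition above the average of all tested compounds plus 3 SD, set per screening campaign, cut at about 16% in these data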;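 further: IDE supplied by intact live HEK cells; FP after avidin binding of uncleaved biotin substrate so inhibition keeps polarization high; 0% = DMSO wells and 100% = 60 µM reference IDE inhibitor Ii1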
Rin1 Abl inh – inhibitors of human Rin1-Abl protein interaction. P00519+Q13671. TR-FRET Rin1/Abl binding, biochemical. inhibition, % at 7.35 µM. actives 0.4% (n = 360,000); in the data active means inhibition above about 5%, passing the limit was not always enough
Target sequence (P00519 whole entry, looked up): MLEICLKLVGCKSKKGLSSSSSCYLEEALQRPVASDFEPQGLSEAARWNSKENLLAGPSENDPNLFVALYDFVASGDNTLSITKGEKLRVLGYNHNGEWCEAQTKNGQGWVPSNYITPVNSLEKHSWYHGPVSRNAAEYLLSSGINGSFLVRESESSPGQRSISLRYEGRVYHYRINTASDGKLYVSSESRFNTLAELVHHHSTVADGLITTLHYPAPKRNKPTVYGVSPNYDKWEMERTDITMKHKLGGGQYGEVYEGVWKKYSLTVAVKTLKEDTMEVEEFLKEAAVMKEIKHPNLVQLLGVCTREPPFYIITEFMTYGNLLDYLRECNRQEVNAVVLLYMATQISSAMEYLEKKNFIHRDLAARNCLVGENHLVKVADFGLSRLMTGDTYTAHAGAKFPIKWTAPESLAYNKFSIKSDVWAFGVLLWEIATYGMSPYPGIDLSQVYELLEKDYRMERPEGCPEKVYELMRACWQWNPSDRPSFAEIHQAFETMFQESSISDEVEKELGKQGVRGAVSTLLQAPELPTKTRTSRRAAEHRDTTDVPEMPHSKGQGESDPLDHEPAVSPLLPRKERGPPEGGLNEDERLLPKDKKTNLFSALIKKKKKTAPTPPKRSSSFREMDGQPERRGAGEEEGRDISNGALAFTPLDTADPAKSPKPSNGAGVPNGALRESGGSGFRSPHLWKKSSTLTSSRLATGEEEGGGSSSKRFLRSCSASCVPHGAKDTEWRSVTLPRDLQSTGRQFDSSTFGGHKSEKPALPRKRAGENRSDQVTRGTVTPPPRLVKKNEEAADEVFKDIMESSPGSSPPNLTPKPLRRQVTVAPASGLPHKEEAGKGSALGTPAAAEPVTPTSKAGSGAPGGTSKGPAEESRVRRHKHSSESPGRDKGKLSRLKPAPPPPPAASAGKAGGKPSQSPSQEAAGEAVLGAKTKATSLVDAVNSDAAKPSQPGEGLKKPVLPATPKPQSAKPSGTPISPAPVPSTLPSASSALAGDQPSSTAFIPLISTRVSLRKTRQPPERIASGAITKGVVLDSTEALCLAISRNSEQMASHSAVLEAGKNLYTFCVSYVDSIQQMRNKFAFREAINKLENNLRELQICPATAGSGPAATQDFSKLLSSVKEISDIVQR
Target sequence (Q13671 whole entry, looked up): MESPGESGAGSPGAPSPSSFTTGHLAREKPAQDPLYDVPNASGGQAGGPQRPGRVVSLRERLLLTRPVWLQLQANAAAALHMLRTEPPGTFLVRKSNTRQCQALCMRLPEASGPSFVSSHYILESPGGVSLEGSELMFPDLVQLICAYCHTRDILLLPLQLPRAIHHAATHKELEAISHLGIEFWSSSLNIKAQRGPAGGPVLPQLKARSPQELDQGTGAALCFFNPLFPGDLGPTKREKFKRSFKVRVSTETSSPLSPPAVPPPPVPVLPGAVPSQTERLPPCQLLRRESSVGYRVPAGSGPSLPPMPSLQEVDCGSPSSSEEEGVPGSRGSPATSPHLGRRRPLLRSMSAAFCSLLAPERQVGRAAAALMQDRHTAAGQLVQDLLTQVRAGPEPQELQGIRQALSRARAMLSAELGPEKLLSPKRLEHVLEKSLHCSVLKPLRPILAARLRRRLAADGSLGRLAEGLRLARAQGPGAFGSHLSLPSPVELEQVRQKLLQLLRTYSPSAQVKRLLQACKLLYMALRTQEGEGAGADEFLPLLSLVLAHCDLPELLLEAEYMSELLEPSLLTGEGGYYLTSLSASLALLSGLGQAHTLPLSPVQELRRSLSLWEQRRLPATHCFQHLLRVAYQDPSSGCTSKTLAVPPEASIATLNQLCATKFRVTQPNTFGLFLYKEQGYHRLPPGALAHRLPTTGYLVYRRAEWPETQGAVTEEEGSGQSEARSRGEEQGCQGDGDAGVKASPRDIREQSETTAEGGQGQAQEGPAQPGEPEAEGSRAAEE
TPT1 inh – blocks Candida albicans tRNA 2'-phosphotransferase | recombinant caTPT1, FP RNA substrate dephosphorylation | inhibition, % at 5 µM | actives 0.81% (n = 300,000);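 active means inhibition above the mean of all tested compounds plus 3 SD, set per screening campaign, cut at about 24% in these data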;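 further: plate controls were DMSO alone for no effect and ferristatin control at 100 nM for full effect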
IDE act – activators of human insulin-degrading enzyme in cells; activation, % at 5.96 µM; HEK cells, FAbeta-B cleavage, fluorescence polarization; 0% vehicle, 100% cell-free pure enzyme wells; P14735; actives 0.073% (n = 340,000);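 active means activation above the mean of all tested compounds plus 3 SD, set per screening campaign, cut at about 17% in these data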
Calb FLC – C. albicans growth modulation with fluconazole. C. albicans CaCi-2 (fluconazole-resistant clinical isolate) + fluconazole, Alamar Blue growth, 48 h. growth inhibition, % (no concentration beside the values). actives 0.57% (n = 300,000);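 active means growth inhibition above about 58% in most replicates, limit read from the data, passing the limit was not always enough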;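 further: all wells also contain fluconazole at 8 µg/ml as a sub-toxic cotreatment; 0% = median of DMSO wells and 100% = median of geldanamycin control wells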
Rin1 Abl conf – confirmation of inhibitors of human Rin1-Abl interaction. shares compounds with Rin1 Abl inh. TR-FRET Rin1-Abl binding, purified proteins. inhibition, % at 7.35 µM. actives 49% (n = 1,300)
GFP quench – GFP fluorescence interference artifact; shares compounds with Rin1 Abl inh; inhibitors/quenchers counterscreen; inhibition, % at 6.75 µM; actives 8.5% (n = 1,300); AID 602125;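 further: ABL1-eGFP fusion protein alone without its partner RIN1-SBP; 0% = protein with vehicle and 100% = wells lacking protein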
GFP quench dose – quenches GFP in dose response, Rin1-Abl counter-screen. shares compounds with Rin1 Abl inh. GFP fluorescence interference/quenching counterscreen. IC50, µM. 230 tested, under 10 active. AID 602182; call rule not given here;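 further: ABL1-eGFP fusion protein alone without its RIN1 binding partner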
Numbers without * were called inactive; / = not tested or not shown; ! = not active in a repeat. This is a sample that favours compounds with a hit; in the whole collection about 2.3% have one here. Unless noted, no stated cut-off is given here; in the data, active means inhibition above about 6.5%; inactive means the rest.

SMILES	Rpn11 inh	IDE cell inh	Rin1 Abl inh	TPT1 inh	IDE act	Calb FLC	Rin1 Abl conf	GFP quench	others
Oc1ccccc1/C=N/NP(=S)(c1ccccc1)c1ccccc1	-3	0	1	-2	-1	14	/	/
CCCCn1c(N)c(C(=O)OCCOC)c2nc3ccccc3nc21	11	0	-6	0	/	7	/	/
Fc1ccccc1CCNCc1ccccc1	-9	0	8.8*	3	2	-14	1	-1
O=[N+]([O-])c1ccc2nc(N3CCNCC3)ccc2c1	/	6	/	5	/	-3	/	/
CCOCCCn1c(N)c(C(=O)Nc2sc3c(c2C(=O)OC)CCCC3)c2nc3ccccc3nc21	-1	5	22*	4	-9	4	0	-1
CCOC(=O)c1ccc(NC(=O)NC2CC3CCC(C2)N3)cc1 (stereo not given)	1	-1	18*	-2	8	-5	26*	0	GFP quench dose=>68
O=C(O)c1cccc2c1NC(C(=O)O)C1CC(Sc3ccccc3[N+](=O)[O-])C(Cl)C21 (stereo not given)	-29	4	11*	4	2	/	5	20*
C[C@]12CC[C@H](O)C[C@H]1CC[C@@H]1[C@@H]2CC[C@]2(C)C(=O)CC[C@@H]12	1	4	3	/	3	/	/	/
CCCCCc1cc(O)c2c3c(c(=O)oc2c1)CN(C)CC3	-4	-6	8.0*	-1	0	-7	-4	-1
Cc1ccc(NC(=O)c2cc(-c3ccccc3)n(CCCN3CCOCC3)c2C)cc1	4	-1	1	-2	/	0	/	/
COc1cc2c(ccc3cc(OC)c(OC)c(O)c32)cc1O	/	-4	21*	-1	4	16	17*	6	GFP quench dose=>68
CCn1nc(/C=C/c2ccccc2)nc2c(=O)n(C)c(=O)nc1-2	11	/	26*	/	/	101*	40*	2	GFP quench dose=>68
Cc1nc2nc(C)n(CCN3CCOCC3)c(=O)c2c(-c2cccc([N+](=O)[O-])c2)c1C(=O)CCCCCCCCCCN1CCC(c2ccccc2)(c2ccccc2)CC1	8	/	61*	/	11	/	69*	1	GFP quench dose=>68
O=C(O)CCCCC1SCC2NC(=O)NC21 (stereo not given)	1	-3	86*	-2	8	-1	92*	0	GFP quench dose=>68
CN(C)[C@@H]1C(=O)C(C(N)=O)=C(O)[C@@]2(O)C(=O)C3=C(O)c4c(O)cccc4[C@@](C)(O)[C@H]3[C@H](O)[C@@H]12	-5	-1	16*	-24	-1	2	2	7
COc1ccccc1N1CCN(Cc2cnc(-c3ccccc3)[nH]2)CC1	-1	1	1	2	5	-4	/	/
CCc1nnc(NC(=O)CCc2nc(C3=CCN(C)CC3)no2)s1	3	7	63*	-8	4	-4	62*	2	GFP quench dose=>68
CN(C)P1(=O)N(C)CCN1C	8	/	2	/	/	/	/	/
C[C@]12CCC3C(C(=O)C[C@H]4C[C@@H](O)CC[C@]34C)C1CCC2=O (stereo not given in full)	-1	-3	21*	/	1	/	20*	-1	GFP quench dose=>68
Fc1ccc(CNCCc2ccccc2F)cc1	-12	1	1	-4	-3	-7	/	/
CSc1nc(Cl)c(Br)c(N2CC2)n1	-4	/	-2	/	1	/	/	/
CCOC(=O)c1c(NC(=O)c2c(N)n(CCCOC)c3nc4ccccc4nc23)sc2c1CCCC2	1	1	-2	5	5	-16	/	/
COc1ccc2nc(NC(=O)CCc3nc(C4=CCN(C)CC4)no3)sc2c1	2	8	75*	-4	1	1	80*	-1	GFP quench dose=>68
COC(=O)C1C2c3ccccc3C(c3ccccc32)C1(C)C(=O)OC (stereo not given)	-1	/	6	/	2	/	/	/
C=CCN1CC[C@]23c4c5ccc(O)c4OC2[C@H](O)CC[C@@]3(O)[C@H]1C5 (stereo not given in full)	0	6	-2	/	3	/	/	/
SMILES	Rpn11 inh	IDE cell inh	Rin1 Abl inh	TPT1 inh	IDE act	Calb FLC	Rin1 Abl conf	GFP quench	others
O=C(NC1CCCCC1)Oc1cc2oc(=O)sc2cc1Cl	0	11	6.3*	0	-1	0	-1	-2
FC(F)(F)c1ccc(-c2ccc3c(c2)CNCc2cnnn2-3)cc1	-1	/	4	/	/	/	/	/
O=C(NC1CCCCC1)N1Cc2cc(N3CCOCC3)ccc2-n2nncc2C1	-4	/	3	/	/	/	/	/
COc1ccc(C(=O)C2CCCN(Cc3cnc(C)s3)C2)c(OC)c1 (stereo not given)	-3	2	9.9*	-4	2	-20	-1	0
COCCCn1c(N)c(C(=O)NCCC(C)C)c2nc3ccccc3nc21	6	-5	22*	2	5	10	2	-1
COC(=O)C1=C(c2ccc(C(C)=O)cc2)C[C@@H]2CC[C@H]1N2C(=O)N1CCC(C)CC1	-4	-2	4	/	1	/	/	/
O=C1NC2NC(=O)N([N+](=O)[O-])C2N1 (stereo not given)	-5	-1	8.7*	-1	/	-2	8.6*	0
COc1ccc(NS(=O)(=O)c2ccc(OCC(=O)N3CCN(C)CC3)cc2)cc1Cl	3	-2	2	-3	0	-11	/	/
CCC1([N+](=O)[O-])COP(=O)(NCc2cccnc2)OC1 (stereo not given)	-4	/	3	/	5	/	/	/
Oc1ccc2c3c1O[C@H]1[C@@H](O)CC[C@@]4(O)[C@@H](C2)N(CC2CCC2)CC[C@]314	-7	5	11*!	1	6	-6	-2	-2
Oc1ccc(/C=N/NP(=S)(c2ccccc2)c2ccccc2)c(O)c1O	-2	-2	16*	-1	-10	104*	9.0*	5
C=CCN1CC[C@]23c4c5ccc(O)c4O[C@H]2C(=O)CC[C@@]3(O)[C@H]1C5	-7	4	1	1	4	/	/	/
C=CCN1CCc2cccc3c2[C@H]1Cc1ccc(O)c(O)c1-3	-7	-1	8.5*	-4	-8	11	7.1*	11*
